Measurements taken from PubChem BioAssay (NCI).
This is part of a sample that, as a whole, favours compounds with a hit. Of some 83,000 tested, about 20% had one in any assay.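 Single-dose data. Exposure time 48 hours. Values below 10 considered active.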 Unmarked numbers belong to inactive results. Activity calls are given as the source filed them.

system: HCT-116 colon; test: NCI-60 one-dose screen, 48 h (100 = growth as untreated, 0 = no growth, -100 = all killed); details: 10 µM unless noted

Compound	growth
C[C@]12CC[C@@H]3c4ccc(Oc5nc(N6CC6)nc(N6CC6)n5)cc4CC[C@H]3[C@@H]1CCC2=O	26.7%
O=C(Nc1ccncc1F)c1cn(CC2CC2)c2ccccc12	99.5%
CC1=C(CNO)C2=C(C)C3(CC3)[C@@](C)(O)C(=O)C2=C1	2.04% (active)
Nc1nnnc2nc[nH]c12	-11.8% (active)
CC(=O)Nc1nc2c(s1)CC[C@@]1(C)C2=CC[C@H]2[C@@H]3CC[C@H](O)[C@@]3(C)CC[C@@H]21	30.3%
CC[CH2][Sn]([Cl])([Cl])[CH2]CC	79.9%
O=C([O][Hg][c]1ccccc1)c1ccccc1	-82.5% (active)
C[S+]1C=Cc2ccccc2C1c1ccc(Cl)cc1 (configuration not stated)	81.6%
CC(C)CCC(=O)O[C@H]1CC[C@H]2[C@@H]3CCC4=CC(=O)CC[C@]4(C)[C@H]3CC[C@]12C	99.8%
NC(=Nc1ccccc1)N[N+](=O)[O-]	101%
O=C(CC1(O)C(=O)N(Cc2ccccc2)c2ccc(Cl)cc21)c1ccc(C(=O)NCC2CCC3(CC2)OOC2(CCCCC2)OO3)cc1 (configuration not stated)	3.72% (active)
Fc1ccc(N2COOC3(OOC2)C2CC4CC(C2)CC3C4)cc1	90.9%
COc1ccc([As]=[As]c2ccc(OC)c(NCS(=O)(=O)O)c2)cc1NCS(=O)(=O)O (configuration not stated)	-60.2% (active)
CC1=C(O)[C@@](C)(CCCCC[C@H](C)CCCCc2ccc(O)cc2)OOC1=O	88.6%
Cc1cc(N(CCCl)CCCl)ccc1C=Nc1ccc(-c2csc(Cc3ccccc3)n2)cc1	77%
C[C@@H]1O[C@@H](O[C@H]2C[C@@H](O)[C@]3(CO)C4C(CC[C@]3(O)C2)[C@@]2(O)CC[C@H](C3=CC(=O)OC3)[C@@]2(C)C[C@H]4O)[C@H](O)[C@H](O)[C@H]1O (some centres not stated)	-94.5% (active)
CCC(O)(CN)c1ccccc1 (configuration not stated)	99.8%
CC[C@H](C)[C@H](NC(=O)[C@H]1CCCCN1C)C(=O)N(C)[C@H](CCc1nc(C(=O)N[C@@H](Cc2ccccc2)C[C@H](C)C(=O)OC)cs1)C(C)C	1.83% (active)
COC(=O)CC12CC(NC(=O)c3csc([C@@H](C[C@H](C(C)C)N(C)C(=O)[C@@H](NC(=O)[C@H]4CCCCN4C)C(C)C)OC(C)=O)n3)(C1)C2	9.61% (active)
CCC[CH2][Sn]([CH2]CCC)([CH2]CCC)[O]c1ccc(Cl)cc1Cl	-79.9% (active)
O=C1OCCC1Br (configuration not stated)	103%
CC(=O)ONc1ccc([N+](=O)[O-])c(C(F)(F)F)c1	100%
